# Experimental data: PubChem BioAssay AID624330 (Southern Research Specialized Biocontainment Screening …, 2012)
# The campaign covered roughly 340,000 compounds. About 2,100 (0.62%) were called active. Only a sample is shown. Measured potencies and affinities stand elsewhere. A number with no mark means an inactive call.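 Rule for the calls: active = first-screen hits whose inhibition reached a set limit at any dose in the follow-up dose series; inconclusive = inhibition above the set first-screen limit but never retested; inactive = the rest.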
# Molecular target: Rac GTPase-activating protein 1 (Homo sapiens) (UniProt Q9H0H5)
# Sequence (Q9H0H5 whole entry, looked up): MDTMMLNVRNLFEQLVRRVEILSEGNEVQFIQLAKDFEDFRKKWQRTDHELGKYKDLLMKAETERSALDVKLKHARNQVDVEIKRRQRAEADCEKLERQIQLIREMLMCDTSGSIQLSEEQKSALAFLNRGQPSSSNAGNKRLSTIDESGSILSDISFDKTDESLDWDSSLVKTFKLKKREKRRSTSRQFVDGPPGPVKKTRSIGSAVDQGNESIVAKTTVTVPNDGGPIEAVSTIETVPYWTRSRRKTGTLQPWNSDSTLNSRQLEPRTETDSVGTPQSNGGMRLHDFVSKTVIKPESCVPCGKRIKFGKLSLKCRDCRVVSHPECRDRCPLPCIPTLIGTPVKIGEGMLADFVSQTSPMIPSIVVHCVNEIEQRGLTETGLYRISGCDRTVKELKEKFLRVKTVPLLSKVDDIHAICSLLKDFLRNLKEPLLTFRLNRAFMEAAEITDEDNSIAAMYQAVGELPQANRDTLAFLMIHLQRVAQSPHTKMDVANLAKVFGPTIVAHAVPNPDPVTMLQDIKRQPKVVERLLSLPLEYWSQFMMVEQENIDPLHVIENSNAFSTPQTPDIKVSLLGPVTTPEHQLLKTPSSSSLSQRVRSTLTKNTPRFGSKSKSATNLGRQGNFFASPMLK
# Assay: MgcRacGAP GTPase-activating activity inhibitors, confirmation, biochemical, ADP Hunter fluorescence, primary and confirmatory (AID 624330);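 note: fluorescence reports GDP produced by GAP-driven GTP hydrolysis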
# Details: MgcRacGAP-stimulated Rac1 GTP hydrolysis, at 30 µM, active compounds read high, GST-tagged Rac1 F28L mutant substrate
row,SMILES,inhibition [%]
1,O=C(NCc1ccco1)C1CCCN(c2nnc(-n3cccc3)s2)C1 (stereo unspecified),14.7
2,C=CCn1c(SCC(=O)NC2(C)CCS(=O)(=O)C2)nc2ccccc21 (stereo unspecified),1.26
3,Cn1c(N)c(C(=O)CSc2nc3ccccc3n2-c2ccccc2)c(=O)n(C)c1=O,4.85
4,CCOC(=O)CNC(=O)C1c2ccccc2Oc2ccccc21,3.51
5,Cc1csc(NC(=O)c2ccncc2)n1,7.69
6,Cc1cc(=O)[nH]c(SCC(=O)Nc2ccccc2[N+](=O)[O-])n1,6.16
7,CC(=O)N(C)c1ccc(N=Nc2ccc3ncccc3c2)cc1,-1.54
8,COc1ccc(/C=N/NC(=O)c2sc3nc(C)cc(C)c3c2N)cc1,9.68
9,O=C(O)C1Nc2c(C(F)(F)F)ccc(Cl)c2C2C=CCC12 (stereo unspecified),-3.26
10,CC(C)C1Nc2c(O)cc(Cl)c([N+](=O)[O-])c2C2C=CCC21 (stereo unspecified),11.3
11,CCCCn1nc(C(=O)N(CC(C)C)c2c(N)n(CCCC)c(=O)[nH]c2=O)c2ccccc2c1=O,9.52
12,COc1ccccc1-c1nnc(SCC(=O)NC2CCS(=O)(=O)C2)n1N (stereo unspecified),8.87
13,Cc1cnc(C(=O)Oc2c(C)ccc(C)c2C)cn1,-0.23
14,Cc1cnc(C(=O)OCC(=O)c2ccc(-c3ccccc3)cc2)cn1,-1.23
15,Cc1ccc(S(=O)(=O)N2CCC(C(=O)NCCc3ccccc3)CC2)cc1,2.72
16,CSCCC(NC(=O)c1ccccc1Cl)C(=O)NNC(=O)c1ccncc1 (stereo unspecified),7.49
17,c1ccc(Cn2cc(-c3ccccc3)cn2)cc1,6.79
18,COc1ccc(C(C#N)=C2C=C(Cl)C(=NO)C=C2Cl)cc1,-1.89
19,COc1ccc(C(C#N)=C2C=CC(=NO)C(C)=C2Cl)cc1,21.7
20,CC(C)c1ccc(NC(=O)CN2CCN(c3ccccn3)CC2)cc1,7.53
21,CC(=O)Nc1ccc(NC(=O)CN2CCN(c3ccccn3)CC2)cc1,6.59
22,O=C(CN1CCN(c2ccccn2)CC1)Nc1ccccc1,-4.1
23,COC(=O)c1ccc(NC(=O)CN2CCN(c3ccccn3)CC2)cc1,2.35
24,CN1CCN(C(=O)c2cnn3c(C(F)(F)F)cc(-c4ccc5c(c4)OCO5)nc23)CC1,9.9
25,O=c1[nH]c2c(s1)C(c1ccc(O)cc1)C1C3CCC(C3)C1S2 (stereo unspecified),11.5
26,C[C@H](NC(=O)[C@H](Cc1ccccc1)n1c(=O)[nH]c2ccccc2c1=O)C(=O)N1CCC[C@H]1C(=O)O,-3.53
